“And” between values parts separate entries of the source, which are not always exact repeats. Identical values can stand only once. The source holds several records for some structures; these can differ, active in one and inactive in another. The source made the active and inactive calls. How the source made its calls: active means hit-call score of the fitted dose curve at least 0.9, where 1 is the maximum; inactive means score below 0.9.
read-out: Interleukin-8 (IL8), CXCL8 (gene 3576); test: BSK_hDFCGF_IL8: BioMAP Diversity Plus: hDFCGF Assay for Interleukin-8 (IL8) Biomarker Activity (AID 2283058); conditions: primary human foreskin fibroblasts; actives raise or lower the signal
Method: BSK_hDFCGF is a cell-based, multiplexed-readout assay that uses foreskin fibroblast, a human skin primary cell, with measurements taken at 24 hours after chemical dosing in a 96-well plate.BSK_hDFCGF_IL8 is an assay component measured in the BSK_hDFCGF assay. It measures IL-8 antibody related to regulation of gene expression using ELISA technology.Data from the assay component BSK_hDFCGF_IL8 was analyzed into 1 assay endpoint. This assay endpoint, BSK_hDFCGF_IL8, was analyzed with bidirectional fitting relative to DMSO as the negative control and baseline of activity. Using a type of binding reporter, gain or loss-of-signal activity can be used to understand changes in the signaling as they relate to the gene CXCL8. Furthermore, this assay endpoint can be referred to as a primary readout, because this assay has produced multiple assay endpoints where this one serves a signaling function. To generalize the intended target to other relatable targets, this assay endpoint is annotated to the cytokine intended target family, where the subfamily is interleukins.
The levels of cell surface (or secreted, indicated by the prefix "s") biomarker endpoints were measured by ELISA. Overt cytotoxicity to cells in confluent adherent cultures (all systems other than the BT system) was assessed by measuring total protein levels using sulforhodamine B (SRB) staining in parallel cultures at the time of biomarker measurements, indicated as SRB endpoints. For proliferation assays for adherent cell types, individual cell types are cultured at sub-confluence and relative cell numbers quantified by SRB staining at time points optimized for each system (48 h: 3C and CASM3C systems; 72 h: BT and HDF3CGF systems; 96 h: SAg system). SRB was performed by staining cells with 0.1% SRB after fixation with 10% TCA and reading wells at 560 nm.Viability and proliferation of PBMC (T cells) was quantified by Alamar Blue reduction for the SAg and BT systems. For PBMC viability (referred to as PBMC Cytotoxicity within the assay endpoint names), cells were plated (75,000/well in a 96-well plate) and then chemical samples added for 1 h before addition of activators, SEB and TSST-1 (20 ng/mL final concentration each). Cells were incubated for 90 h. Then, Alamar Blue (20 uL/well) (Invitrogen, Cat DAL1100) was added for 6 h, and the plates were read with a fluorescence microplate reader at 546/580 nm (excitation/emission). For PBMC proliferation, cells were plated and activated as above but incubated for only 16 h prior to addition of Alamar Blue. Plates were read after 6 h.

Compound | outcome | AC50
COc1ccc(C(=O)c2ccccc2)c(O)c1 | inactive | 
O=C(O)C(F)(F)C(F)(F)C(F)(F)C(F)(F)C(=O)O | inactive | 
CCOC(=O)/C=C\C(=O)OCC | inactive | 
Clc1cc(Cl)c(Cl)c(Cl)c1Cl | inactive | 
O=C1CCCCCCCCCCCN1 | inactive | 
Oc1c(Cl)cc(Cl)c(Cl)c1Cl | inactive | 
CCCCCCCCCCCC(C)=O | inactive | 
CCOC(=O)C1=NOC(c2ccccc2)(c2ccccc2)C1 | inactive | 
c1ccc(Nc2cccc3ccccc23)cc1 |  | 35.1 µM (active) and 36.6 µM (active)
CC(C)c1cccc(C(C)C)c1N | inactive | 
CCCCCCCO | inactive | 
C1CNCCN1 | inactive | 
Nc1ccc(C(=O)O)cc1 | inactive | 
Oc1ccc(/C=C/c2cc(O)cc(O)c2)cc1 | inactive | 
COc1ccc(C(=O)/C(Br)=C\C(=O)O)cc1 | inactive | 38.9 µM (active)
Fc1ccc(Br)cc1 | inactive | 
O=C(Cl)c1c(Cl)c(Cl)c(C(=O)Cl)c(Cl)c1Cl | inactive | 
Nc1cccc(N)n1 | inactive | 
CCCCCCOC(=O)CCCCC(=O)OCCCCCC | inactive | 
CC=C(C)C(C)=O | inactive | 

Compound | outcome | AC50
COC(OC)(C(=O)c1ccccc1)c1ccccc1 | inactive | 
CCN1CN(CC)CN(CC)C1 | inactive | 
CCNc1nc(NC(C)(C)C)nc(OC)n1 | inactive | 
CC(C)CCCCCOC(=O)CS | inactive | 
c1ccc2c(c1)[nH]c1ccccc12 | inactive | 
Nc1nc(N)nc(-c2ccccc2)n1 | inactive | 
CC(C)C(=O)OCCc1ccccc1 | inactive | 
CC1(C)CC(O)CC(C)(C)N1[O] | inactive | 
C=CC(=O)NCOCCCC | inactive | 
CCCCCCCCCCCC(=O)N(C)CC(=O)O | inactive | 
C=C(C)C(=O)OCCCCCCCCCCCC | inactive | 
CC(c1cc(C(C)(C)C)cc(C(C)(C)C)c1O)c1cc(C(C)(C)C)cc(C(C)(C)C)c1O | inactive | 
C=CC(=O)OCCCCCCOC(=O)C=C |  | 20 µM (active)
C[N+](C)(C)CCCNS(=O)(=O)C(F)(F)C(F)(F)C(F)(F)C(F)(F)C(F)(F)C(F)(F)C(F)(F)C(F)(F)F |  | 49.3 µM (active) and 45.2 µM (active)
C=CC(=O)NC(C)(C)C | inactive | 
C=CC(=O)OCCCCCCCC(C)C | inactive | 
CCCC(C)C(=O)OCC (stereo not given) | inactive | 
CC(CCC(=O)O)(c1ccc(O)cc1)c1ccc(O)cc1 | inactive | 
CC/C=C\C/C=C\C/C=C\CCCCCCCC(=O)OC |  | 20 µM (active)
